# Source: PubChem (National Center for Advancing Translational Sciences (NCATS))
# SMN2 splice enh: qHTS Assay for Enhancers of SMN2 Splice Variant Expression; HEK293 SMN2-luciferase splicing reporter, luminescence, 30-36 h; Potency, µM (highest dose often 46.1 µM), inactives show at the top dose activity change, positive = activation, most hits filed as activators; 210,000 tested, 2.8% active; AID 1458, 2008; also: % of control where 0% means no effect; nearly all actives have a fitted effect of over 55% in size
#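 HEK293 cells carry an SMN2 minigene-luciferase reporter in which exon 7 inclusion puts luciferase in frame. Cells were seeded at 2000 cells/well, attached for 10-12 hours, then exposed to compounds for 30-36 hours at 37C before ONE-Glo luminescence.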
# FLuc counter: qHTS profiling assay for firefly luciferase inhibitor/activator using purifed enzyme and Km concentrations of substrates (counterscreen for miR-21 project) | Luciferin 4-monooxygenase (Photinus pyralis), P08659 | purified FLuc, Km substrates, luminescence inhibition | Potency, µM (series often up to 57.5 µM), without a hit: top-dose activity change, negative = inhibition, most hits filed as inhibitors | 360,000 tested, 6.9% active | AID 588342, 2011;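 also: plate controls were vehicle for no effect and reference inhibitor for full effect; nearly all actives have a fitted effect of over 55% in size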
# Target sequence (P08659 whole entry, looked up): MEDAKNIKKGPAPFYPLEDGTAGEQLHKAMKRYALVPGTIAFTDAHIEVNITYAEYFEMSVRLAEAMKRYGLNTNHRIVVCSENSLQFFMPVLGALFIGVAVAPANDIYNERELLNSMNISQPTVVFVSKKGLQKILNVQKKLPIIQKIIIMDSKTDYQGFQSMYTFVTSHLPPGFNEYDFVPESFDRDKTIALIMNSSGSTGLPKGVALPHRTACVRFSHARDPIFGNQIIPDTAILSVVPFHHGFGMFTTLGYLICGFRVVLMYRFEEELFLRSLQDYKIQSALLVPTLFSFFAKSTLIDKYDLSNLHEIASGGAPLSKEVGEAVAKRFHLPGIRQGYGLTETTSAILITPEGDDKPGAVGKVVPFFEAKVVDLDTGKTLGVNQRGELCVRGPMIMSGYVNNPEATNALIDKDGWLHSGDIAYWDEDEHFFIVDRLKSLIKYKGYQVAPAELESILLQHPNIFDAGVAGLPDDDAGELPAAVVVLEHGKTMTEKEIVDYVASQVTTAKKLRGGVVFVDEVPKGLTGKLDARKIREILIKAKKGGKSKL
#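 Biochemical qHTS of compounds, final roughly 60 µM downward over six points, against 10 nM purified firefly luciferase using Km concentrations of substrates (10 uM D-luciferin, 10 uM ATP) in Tris acetate pH 7.5 buffer; luminescence output.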
# NPC1 promoter act: qHTS Assay for NPC1 Promoter Activators; Potency, µM (doses to about 9.22 µM), for the others: at the top dose activation, actives largely listed as activators; 320,000 tested, 2.4% active; Huh7 NPC1 promoter luciferase reporter, 24 h; also: % of control where 0% means no effect; nearly all actives have a fitted effect of over 60% in size
#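 Readout is luciferase luminescence, reflecting NPC1 promoter activation in stably transfected Huh7 cells after 24 h compound exposure at 37 °C in reduced-serum medium with 10% FBS.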
# ELG1 genotox: qHTS screen for small molecules that induce genotoxicity in human embryonic kidney (HEK293T) cells expressing luciferase-tagged ELG1. HEK293T ELG1-luciferase reporter, luminescence, 16 h. Potency, µM (doses to about 46 µM), for the others: at the top dose activity change, positive = activation, actives largely listed as activators. 330,000 tested, 1.3% active; also: % of control where 0% means no effect; nearly all actives have a fitted effect of over 60% in size
#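 Quantitative HTS format in 1536-well plates. HEK293T ELG1-luciferase reporter cells receive test compound and are incubated 16 hr at 37 °C, 5% CO2; ONE-Glo added, 30 min room temperature, then luminescence read.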
# KinaseGlo FLuc: Counterscreen for Luciferase (Kinase-Glo TM) Inhibition; Kinase-Glo luciferase, ATP luminescence, 8 min; 200,000 tested, 0.28% active; Potency, µM (top dose mostly 38.3 µM), inactives show at the top dose activity change, negative = inhibition, most hits filed as inhibitors; Luciferin 4-monooxygenase (Photuris pensylvanica), Q27757; also: % is scaled to controls: 0 for no effect and ±100 for the full control effect; nearly all actives have a fitted effect of over 60% in size
#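 Light output from Kinase-Glo luciferase with luciferin and 10 uM ATP in 50 mM imidazole pH 7.2, KCl, MgCl2, Tween 20, BSA; compound pin-delivered, 8-min ambient incubation, then luminescence read.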
# Rab9 promoter act: qHTS Assay for Rab9 Promoter Activators | Potency, µM (top dose mostly 9.22 µM), for inactives: at the highest dose activation, negative = inhibition, most hits filed as activators | Huh7 Rab9 promoter-luciferase reporter, luminescence, 24 h | 320,000 tested, 2.8% active; also: % of control where 0% means no effect; nearly all actives have a fitted effect of over 60% in size
#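 Quantitative HTS format; Huh7 Rab9-luciferase reporter cells (1500/well) receive compound 2 h post-plating, incubate 24 h at 37 °C, then get luciferase reagent for 10 min before luminescence reading.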
# * hit, by the source's call; ? = inconclusive; · = not tested or not shown; [ ] = remark or other dose. Compounds with a hit are over-represented: about 7.4% of the library has one in this group of screens. Calls follow the shape of the dose curve; as a rule, active = well fitted curve in the direction sought with a large enough effect; inconclusive = small, poorly fitted or top-dose-only effect, or another doubt; inactive = no such curve, though single readings can be large; an effect the other way counts as inactive or inconclusive. Potency is read from the fitted curve at half-maximal effect.
SMILES,SMN2 splice enh,FLuc counter,NPC1 promoter act,ELG1 genotox,KinaseGlo FLuc,Rab9 promoter act
CCOc1ccccc1NC(=O)Cn1c(=O)ccc2cc(S(=O)(=O)N3CCCC3)ccc21,·,-4.7%,·,·,·,·
CN1c2ccccc2C(=O)C(=C2SCCCS2)S1(=O)=O,·,19µM*,0.7%,-1.3%,·,-3.3%
Cn1/c(=N/N=C/c2ccccn2)sc2ccccc21,15.8µM*,3.79µM*,2.24µM*,?,-1.9%,1.12µM*
O=C1/C(=C/c2ccccc2)Nc2ccccc21,-23.9%,4.26µM*,-3.2%,-0.8%,-8.0%,1.6%
CCc1ccc(-c2nn(CC(=O)NC3CCCC3)c3c2cnc2ccc(C)cc23)cc1,·,-1.7%,·,·,·,·
O=C(/C=C/c1cccc([N+](=O)[O-])c1)N(c1ccccn1)c1ccccn1,·,-0.2%,-2.8%,0.7%,·,1.7%
Cc1ccccc1CNC(=O)Cc1ccccc1[N+](=O)[O-],14.1µM*,16.9µM*,?,?,-0.9%,3.98µM*
COc1ccc(C(C)=O)c(O)c1,-6.9%,·,·,·,-13.5%,·
CC(CCc1ccccc1)NC(=O)CCNS(=O)(=O)c1ccccc1 (centres undefined),·,2.9%,-2.2%,0.7%,·,-2.7%
O=C(Nc1ccc(Br)cc1)c1ccc2ncsc2c1,·,5.36µM*,0.398µM*,1.64µM*,·,0.355µM*
CN(C)S(=O)(=O)c1ccc(Cl)c(NC(=O)COC(=O)CCC2CCCCC2)c1,·,·,·,-3.1%,·,·
COc1ccc2oc(C(=O)Nc3cccc(S(=O)(=O)N4CCOCC4)c3)c(C)c2c1,·,6.01µM*,1.8%,-5.5%,·,0.9%
C/C(=N\NC(=O)Cc1cccn1C)c1ccco1,·,-11.7%,-4.6%,3.3%,·,-4.4%
COc1cc(/C=C(\C#N)c2nc3ccccc3[nH]2)ccc1OC(=O)c1ccco1,35.5µM*,0.953µM*,25.5%,?,?,?
CC(C)Sc1nnc(NC(=O)c2ccc3c(c2)OCO3)s1,·,5.36µM*,2.24µM*,?,·,1.41µM*
CCOC(=O)Cc1csc(NC(=O)/C=C/c2ccc(Cl)cc2)n1,·,2.39µM*,-6.0%,-6.9%,·,-7.6%
CCn1nnc2cc(C(=O)Nc3cc(Cl)ccc3C)ccc21,·,-3.8%,-6.3%,3.2%,·,-4.3%
COC(=O)c1c(C)[nH]c(C)c1-c1ccccc1Cl,-13.0%,11.4%,-0.9%,-0.1%,-6.1%,1.4%
COc1ccc2nc(NC(=O)CSc3nnnn3C3CCCCC3)sc2c1,-8.4%,?,·,·,-0.7%,·
CCOc1ccc(CC(=O)NCCS(=O)(=O)N2CCN(c3ccccc3OC)CC2)cc1,·,-5.9%,·,·,·,·
COC(=O)COc1ccc2c(c1)O/C(=C\c1cccc([N+](=O)[O-])c1)C2=O,·,-7.5%,-2.9%,1.7%,·,7.1%
COc1ccc(/C=C\C(=O)NCC(=O)N/N=C/c2cccc(OC)c2O)cc1,·,-3.8%,1.9%,-2.4%[9.26 µM],·,-0.6%
O=C(/C(C=Nc1ccc(F)cc1)=C(/O)c1ccco1)C(F)(F)F,?,8.49µM*,2.3%,7.31µM*,-2.3%,23.9%
c1ccc(-c2ccc(-c3nc(-c4cccnc4)no3)cc2)cc1,12.6µM*,1.35µM*,1.26µM*,2.31µM*,-10.3%,?
O=[N+]([O-])c1cccc(C2=NC(c3ccccc3)CO2)c1 (centres undefined),1.5%,26.9µM*,?,?,0.5%,?
SMILES,SMN2 splice enh,FLuc counter,NPC1 promoter act,ELG1 genotox,KinaseGlo FLuc,Rab9 promoter act
COc1cc(OC)cc(C(=O)N=c2sc3ccccc3n2C)c1,10µM*,?,?,?,-10.3%,2.51µM*
CC(=O)Nc1cccc(NC(=O)Nc2cccc(F)c2)c1,·,9.53µM*,5.5%,9.3%,·,2.9%
CC(C)OC(=O)c1ccc(NC(=O)c2ccco2)cc1,·,13.5µM*,2.51µM*,2.82µM*,-4.3%,3.16µM*
COc1cc(SC)ccc1C(=O)Nc1ccc(C)cc1,·,1.9µM*,?,?,-2.7%,3.55µM*
CCN(CC(=O)Nc1c(F)cccc1F)C(=O)CCNC(=O)c1ccco1,·,5.7%,-1.9%,0.6%,·,-2.2%
CC(C)C(=O)Nc1nc(-c2ccc([N+](=O)[O-])cc2)cs1,-21.3%,?,17.7%,-0.4%,0.1%,23.7%
CC(C)(C)c1ccc(OCC(=O)Nc2cccc(S(=O)(=O)NC3=NCCCCC3)c2)cc1,·,10.7µM*,-0.6%,0.3%,·,-1.4%
CC(C)Oc1cccc(-c2cc(C(=O)NN3CCOCC3)c3ccccc3n2)c1,·,13.5µM*,-1.5%,-0.8%,·,-2.5%[1.84 µM]
Cc1ccc(C)c(NC(=O)c2cc(-c3cc(C)c(C)cc3O)n[nH]2)c1,·,?,?,?,·,3.55µM*
CC(=O)c1c(O)c(C)c(O)c2c1OC1=CC(=O)C(C(C)=O)C(=O)[C@@]12C (some centres undefined),·,0.1%,-5.1%,-15.4%,-0.2%,-4.3%
COc1ccc(C(C)=O)cc1COC(=O)c1cc(=O)c2ccccc2o1,·,0.6%,-2.3%,0.4%,·,1.1%
Cc1oc2ccc(O)c(CN3CCCC3)c2c1C(=O)Nc1ccc(C(C)C)cc1,-6.4%,-16.2%,·,·,·,·
COc1ccccc1NC(=O)CSc1nc(SC)ns1,·,-5.3%,4.5%,10.6%,·,18.9%
Fc1ccc(NC(=S)Nc2nccs2)cc1,?,21.3µM*,?,5.6%,0.5%,3.55µM*
c1ccc(CCCc2nc(-c3cccnc3)no2)cc1,·,?,22.1%,6.6%,·,28.6%
O=C(CN1C(=O)C(=O)N(Cc2ccco2)C1=O)Nc1ccccc1,·,·,·,1.6%,·,·
C[C@](O)(C(=O)Nc1ccc(S(=O)(=O)c2ccccc2)cc1)C(F)(F)F,·,·,·,·,4.1%,·
Cc1ccc(CSc2nnc(NC(=O)C3=COCCO3)s2)cc1,·,26.9µM*,10.3%,9.3%,·,2.7%
CCOC(=O)c1cc(-c2ccccc2)sc1NC(=O)C(C)(C)C,-25.0%,0.0%,-0.1%,2.8%,-0.7%,-5.8%
Cc1cc(C)c(Cn2c3ccccc3c3cnn(CC(=O)N4CCCCCC4)c(=O)c32)c(C)c1,3.4%,-5.6%,·,·,·,·
Cc1ccc(-n2ncc3c(NCCCN(C)C)ncnc32)cc1Cl,·,13.5µM*,·,·,·,·
CCOC(=O)Cc1csc(NC(=O)c2ccc3ccccc3n2)n1,·,15.1µM*,1.58µM*,-6.8%,·,1µM*
O=C(c1cc(-c2ccc(Cl)cc2)n[nH]1)N1CCN(C(=O)c2ccco2)CC1,·,?,-0.4%,-0.2%,·,-3.7%
